Sa growth inh: S. aureus growth inhibition at 42 and 30 °C, primary screen, LtaS inhibitor project, RN4220, two temperatures | OD600, 20 h, 42 °C; hits give low values | relative growth, % (no concentration beside the values) | hit rate 0.53% among 170,000;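 active = relative growth at most 50% at the other temperature and 20+ points below 30 °C, or under 10% at both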
S aureus helic: inhibitors of S. aureus replicative helicase, primary screen, biochemical, fluorescence unwinding readout; replicative DNA helicase (DnaC/DnaB), Staphylococcus aureus; purified S. aureus helicase, fluorescence unwinding assay; inhibition, % (test concentration not listed); hit rate 0.05% among 120,000; AID 485395, 2010; in the data active = inhibition above about 25%, passing the limit was not always enough
Numbers stand for hits; n = inactive; x = no result given; ! = not active in a repeat. Many of the other results were omitted from the sample, so hits are more common in it than they were.

SMILES | Sa growth inh | S aureus helic
O=C(Nc1cccc(Br)c1)Nc1nc2c(s1)CCCCCC2 | 37.0 | x
CS(=O)(=O)c1ncc(Cl)c(C(=O)Nc2cccc(Cl)c2)n1 | 0.2 | n
CN(C)CCC(=O)c1ccc2c(c1)OCO2 | n | n
O=c1cc[nH]cc1-c1ccc(Cl)cc1 | -0.8 | n
CN(C)CC1COc2ccccc2C1=O (stereo unspecified) | -0.4 | x
Cc1cc(-c2ccc(S(=O)(=O)NCCc3ccccc3)cc2)on1 | n | n
CC1=NN(C(=O)CSc2nnc(-c3ccncc3)o2)C(C)(O)C1 (stereo unspecified) | n | n
COCCNC(=O)c1ccc2c(c1)C(=O)N(C)C2=O | n | n
CS(=O)(=O)c1sc(Br)c2c1C(=O)CCC2 | n | x
O=C(C1CC1)N1CCN=C1SCc1ccc(C(F)(F)F)cc1 | n | n
O=C(Cn1cnc2ccccc2c1=O)N1CCCCCC1 | n | n
CCN(CC)CC(O)COc1ccc(OC)cc1 (stereo unspecified) | x | n
CN(C)/C=C1\N=C(SCc2c(Cl)cccc2Cl)NC1=O | n | x
Cc1ccn(-c2ccccc2)n1 | n | n
COc1ccc(Nc2cc(C)nc3ccc(OC)cc23)cc1 | n | 63
Cc1cccc(CN(C(=O)Nc2ccc(Cl)c(Cl)c2)c2ccccn2)c1 | n | n
Fc1ccc(-c2csc(-c3cccs3)n2)cc1 | 45 | x
Cc1cc(Nc2ncc(Cl)cc2Cl)n[nH]1 | 2.2 | n
CCc1c(C)sc2c1CCN(Cc1cccc(F)c1)C2c1ccccc1 (stereo unspecified) | -1.3 | x
c1cc2cc(C3=NCCN3)ccc2cc1C1=NCCN1 | n | 46.0
Cc1ccc2oc(-c3ccccc3)cc(=NCCO)c2c1 | n | 44.0
O=c1[nH]c(=O)n(C2CCCO2)cc1F (stereo unspecified) | 6.6! | n
CSC1=NC2(CCCCCC2)Cc2ccccc21 | n | n
CCN1C(=O)CSc2ccc(C(=O)NC3CCCCCCC3)cc21 | n | n
Cc1cc(=O)[nH]c(SCC(=O)Nc2ccc(N3CCCC3)cc2)c1C#N | n | n
SMILES | Sa growth inh | S aureus helic
CCOC(=O)N/N=C1\CCCc2ccccc21 | n | n
Cc1ccc(-n2c(SCC(=O)Nc3ccc4c(c3)OCO4)nc3c([nH]c4ccccc43)c2=O)cc1 | n | x
CCCCC/C=C/CCC(=O)N[C@H]1[C@H](Oc2c3cc4cc2Oc2ccc(cc2Cl)[C@@H](O[C@@H]2O[C@H](CO)[C@@H](O)[C@H](O)[C@H]2NC(C)=O)[C@@H]2NC(=O)[C@H](NC(=O)[C@@H]4NC(=O)[C@H]4NC(=O)C(Cc5ccc(c(Cl)c5)O3)NC(=O)[C@H](N)c3ccc(O)c(c3)Oc3cc(O)cc4c3)c3ccc(O)c(c3)-c3c(OC4O[C@H](CO)[C@@H](O)[C@H](O)[C@@H]4O)cc(O)cc3[C@@H](C(=O)O)NC2=O)O[C@H](CO)[C@@H](O)[C@@H]1O (stereo partly specified) | -0.1 | x
O=C(O)CCC1NCC(Cn2c3ccccc3c3ccccc32)OC1=O (stereo unspecified) | n | n
O=C(NCCc1ccccc1)c1ccc(CS(=O)Cc2cccc(Cl)c2)o1 (stereo unspecified) | n | n
Cc1cccc(NC(=O)c2nc(S(C)(=O)=O)ncc2Cl)c1 | 1.0 | x
CC(C)(C)OC(=O)N1CCCC(C(=O)O)C1 (stereo unspecified) | n | n
CCC(C)Nc1nc(NC(C)C)nc(Oc2ccc(C(=O)OC(C)C(=O)OC)cc2)n1 (stereo unspecified) | n | n
CCN(C(=O)CSc1nnc(-c2ccccc2)c(-c2ccccc2)n1)C1CCS(=O)(=O)C1 (stereo unspecified) | n | n
CCc1c(C)sc2c1CCN(Cc1ccc(C#N)cc1)C2c1ccccc1 (stereo unspecified) | n | x
Cc1oc2c(c1C(=O)N1CCC(C)CC1)C(=O)c1ccccc1C2=O | n | n
CCn1c(C)cc(/C=C2\C(=O)NC(=O)N(c3ccc(OC)cc3)C2=O)c1C | n | n
CCOc1ccc(S(=O)(=O)/N=C2/C=C(Sc3ncn[nH]3)C(=O)c3ccccc32)cc1 | n | n
O=C(Nc1ccc(Cl)c(Cl)c1)OCc1cccnc1 | 8.0 | n
CCOC(=O)c1cccc2c1-c1ccccc1C2=O | n | x
Cc1ccc2cccc(OC(=O)c3ccc(Br)o3)c2n1 | 0.3 | n
CCOC(=O)c1[nH]c(COC(=O)[C@H](Cc2ccccc2)NC(=O)c2ccco2)c(C(=O)OCC)c1C | n | n
Cc1ccccc1NC(=O)/C=C\C(N)=O | -0.5 | n
COc1ccc(Nc2nc(=S)[nH]c3cc(OC)c(OC)cc23)cc1 | n | n
CC(C)(C)CC(C)(C)c1ccc(OCCOCC[N+](C)(C)Cc2ccccc2)cc1 | -0.3 | x
O=C(O/N=C1\CCCCC1Cn1ccnc1)c1ccc(Cl)cc1 (stereo unspecified) | n | n
CO/C(N)=N/C(=S)Nc1cccc(C(F)(F)F)c1 | n | n
CCCCN1C(C(=O)c2ccccc2)=C(OC(C)=O)c2ccccc2S1(=O)=O | -0.5 | x
CC(C)CN(CC(C)C)S(=O)(=O)c1ccc(C(=O)O)cc1 | n | n
COc1cc(C)c(Cc2cnc(N)nc2N)cc1OC | -0.2 | x
SMILES | Sa growth inh | S aureus helic
COc1cc(/C=N/NC(=O)c2cc(-c3cccn3C)n[nH]2)cc(OC)c1OC | -0.2 | n
COC(=O)c1ccccc1-n1cnnn1 | n | n
CCCCC(=O)OC1=C(C(=O)c2ccccc2)N(CC)S(=O)(=O)c2ccccc21 | n | x
Cc1ccc(-c2ccc(O)cc2)cc1 | 46.9 | n
CC(C)(C)/C=N/NS(=O)(=O)c1ccc(-c2ccccn2)s1 | n | n
O=C(COc1c(-c2ccccc2)oc2ccccc2c1=O)N1CCOCC1 | n | n
Cc1nnc(N2CCCC(C(=O)Nc3cccc(C(F)(F)F)c3)C2)c2nn(-c3ccccc3)c(C)c12 (stereo unspecified) | n | x
Cc1oc2c(c1C(=O)NCCc1ccccc1)C(=O)c1ccccc1C2=O | n | n
CC(=O)Nc1ccc(S(=O)(=O)Nc2ccc([N+](=O)[O-])cc2)cc1 | n | x
O=C(O)c1nccnc1C(=O)N1CCN(C(c2ccccc2)c2ccccc2)CC1 | n | n
NS(=O)(=O)c1ccc(CCNCc2ccccn2)cc1 | n | n
CCS(=O)(=O)c1ncc(Cl)c(C(=O)Nc2c(C(=O)Nc3cccc(C)c3)oc3ccccc23)n1 | n | x
CC(C)(C)c1nnc(-c2ccc(Oc3cc(Cl)cc(Cl)c3)o2)o1 | n | x
O=C(N/N=C/c1ccccc1)c1cc(-c2ccccc2)n[nH]1 | n | n
c1ccc(NCc2cccs2)nc1 | n | n
Cc1cc(C(=O)OCC(=O)Nc2ccccc2C#N)c(C)n1-c1ccc(F)cc1 | n | n
O=C1CCC(C2CCC3(CC2)OCCO3)CC1 | n | n
CN1CCN(c2cc(C(=O)c3ccccc3O)cn3c(=O)c4ccccc4nc23)CC1 | n | n
CC12CN(C(=O)c3cccs3)CC(C)(CN(C(=O)c3cccs3)C1)C2=O | n | n
CCc1c(C)sc2c1CCN(Cc1ccc(F)cc1)C2c1ccccc1 (stereo unspecified) | -1.1 | x
CCOC(NC(=O)Nc1ccc(Br)cc1)(C(F)(F)F)C(F)(F)F | -0.7 | x
c1coc(C2=NCCN2)c1 | n | n
CCc1ccc(NC(=O)C(C)Sc2nnc(-c3ccccc3)o2)cc1 (stereo unspecified) | n | n
CCN(C(=O)CSc1nc(C)cc(C)c1C(N)=O)C1CCS(=O)(=O)C1 (stereo unspecified) | -1.2 | n
C=CCSc1nnc2[nH]c(=O)cc(N)n12 | n | n
FC(F)(F)c1cccc(Nc2nc3nonc3nc2Nc2ccc(Cl)cc2)c1 | n | x
CCOc1ccc(NC(=O)/C(C#N)=C\c2cc(C)n(C)c2C)cc1 | n | n
C=CCN(CC=C)Cn1nc(Nc2ccccc2F)sc1=S | n | n
O=C(O)CCN1CCn2c3c(c4cc(C5CCCCC5)ccc42)CCCC31 (stereo unspecified) | n | n
CCCCCc1ccc(C(=O)CCN(C)C)cc1 | -0.1 | n
